About 79,000 compounds went through this panel and 15% of them were active in at least one assay; those are over-represented in the sample as a whole. Cut-off read from the data, not from the text of the source: active = growth inhibition above about 70%; inactive = the rest.
Columns and labels:
[1] = NCI Yeast Anticancer Drug Screen. Data for the rad50 strain (AID 155);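 note: 0% = growth of vehicle-only cultures of the same strain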; details: S. cerevisiae rad50 strain growth inhibition; at 50.0 µM; active compounds read high
How it was run: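 Cells are treated with compound, grown, and their growth is then scored against vehicle-only cultures of the same repair-deficient yeast strain.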

[2] = NCI Yeast Anticancer Drug Screen. Data for the mec2-1 strain (AID 157); details: S. cerevisiae mec2-1 strain, at 50.0 µM, active compounds read high
How it was run: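 Strain: mec2-1 (DNA repair/cell cycle alteration). Compound exposure, then growth measured; inhibition expressed relative to vehicle.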

[3] = NCI Yeast Anticancer Drug Screen. Data for the sgs1 mgt1 strain (AID 161);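 note: 0% = growth of cultures given vehicle only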; details: S. cerevisiae sgs1 mgt1 strain, at 50.0 µM, active compounds read high
How it was run: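 Genetically altered yeast, compound exposure, growth inhibition relative to vehicle.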

[4] = NCI Yeast Anticancer Drug Screen. Data for the cln2 rad14 strain (AID 165);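 note: 0% = growth equal to vehicle treated cultures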; details: S. cerevisiae cln2 rad14 strain, at 50.0 µM, active compounds read high
How it was run: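 Compounds are applied to the cln2 rad14 yeast strain, and growth is then compared with that of vehicle-treated cultures to give inhibition.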

[5] = NCI Yeast Anticancer Drug Screen. Data for the bub3 strain (AID 167); details: S. cerevisiae bub3 mutant strain, at 50.0 µM, active compounds read high
How it was run: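 Part of a panel of yeast mutants defective in DNA damage repair or cell cycle regulation. Each strain is grown with compound, and inhibition is calculated relative to solvent-treated cultures.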

[6] = NCI Yeast Anticancer Drug Screen. Data for the mlh1 rad18 strain (AID 175); details: S. cerevisiae mlh1 rad18 strain growth inhibition; at 50.0 µM; active compounds read high
How it was run: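 Read-out is yeast growth inhibition, calculated against vehicle-only controls. The compound was applied to a strain engineered with DNA damage repair alterations.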

Measured: growth inhibition

O=C1NC(=O)C2C1C1C=C3c4ccccc4N(c4ccccc4)C32[C@H]2C(=O)NC(=O)[C@@H]12 (stereo partly specified)
inactive: [1] -3.4% | [2] -13.2% | [3] 7.15% | [4] 24.9% | [5] 17.4% | [6] -4.9%

CN(C)CCNC(=O)c1cc([N+](=O)[O-])cn1C
inactive: [1] 10.9% | [2] -1.4% | [3] 9.15% | [4] 7.65% | [5] 1.25% | [6] -68.2%

N#Cc1c(-c2ccccc2)c(C#N)c(=S)n(C2OCC(O)C(O)C2O)c1N (stereo unspecified)
inactive: [1] -23.6% | [2] -2.2% | [3] -10% | [4] -38.5% | [5] 3.05% | [6] -15.1%

c1ccc(CC2=NCCc3ccccc32)cc1
inactive: [1] -16.4% | [2] -28.3% | [3] -3.3% | [4] 1.15% | [5] -2.6% | [6] -8.7%

CSc1[nH]c2ncnc(Cl)c2c1C#N
inactive: [1] 23.6% | [2] 10.3% | [3] 15.9% | [4] -21.8% | [5] -27.3% | [6] 21.7%

CCC(C=NCCBr)(CCC(=O)OC)CCC(=O)OC
inactive: [1] -7.9% | [2] 16.2% | [3] -13.9% | [4] -8.4% | [5] 12.4% | [6] 10.2%

CC(=O)C(C)CO (stereo unspecified)
inactive: [1] 14.2% | [2] -21.1% | [3] 5.5% | [4] 8.55% | [5] 9.2% | [6] 13.7%

CC(=O)C1C(=O)C(=O)N(CCN2C(=O)C(=O)C(C(C)=O)C2=O)C1=O (stereo unspecified)
inactive: [1] -12.4% | [2] -0.8% | [3] 0.95% | [4] -26.2% | [5] -5.9% | [6] 0.75%

O=C1C(Cl)=C(NCCCN2CCN(CCCNC3=C(Cl)C(=O)c4ccccc4C3=O)CC2)C(=O)c2ccccc21
inactive: [1] 44.5% | [2] 27.8% | [3] 33.1% | [4] 9.45% | [5] 6.35% | [6] 33.6%

O=C(O)CC(/C=C\C(=O)C(=O)O)=C\O
inactive: [1] -6.6% | [2] -6.4% | [3] -11.6% | [4] 3.6% | [5] 4.15% | [6] -10.2%

Cc1ccc(NC(=S)Nc2ccccc2F)cc1
inactive: [1] -8% | [2] -13.2% | [3] -2.2% | [4] -28.8% | [5] 43.5% | [6] 10%

CC1OC(OC2C(OC(=O)[C@]34CCC(C)(C)C[C@H]3C3=CC[C@@H]5[C@@]6(C)CC[C@H](OC7OC(C(=O)O)C(O)C(OC8OCC(O)C(O)C8O)C7O)C(C)(C)[C@@H]6CC[C@@]5(C)[C@]3(C)CC4)OCC(O)C2O)C(O)C(OC2OCC(O)C(O)C2O)C1OC1OCC(O)C(OC2OCC(O)C(O)C2O)C1O (stereo partly specified)
inactive: [1] 17.1% | [2] 21.2% | [3] 19.6% | [4] 31.2% | [5] 38.4% | [6] 29.8%

C=C1C2CCC3(CCC4C5(C)CCCC4(CN(CCO)C5)C3C2)C1O (stereo unspecified)
inactive: [1] -13.6% | [2] -39.9% | [3] -4.45% | [4] 12.8% | [5] -13.4% | [6] -1.15%

N#CC(=NCCO)C1=C(O)c2ccccc2C1=O
inactive: [1] 6.1% | [2] -10.7% | [3] -16.3% | [4] -30.6% | [5] -48% | [6] -12.3%

S=c1cc(S)sc2c1c(=S)sc1nc3ccccn3c(=S)c12
inactive: [1] -2.35% | [2] 28.6% | [3] 35.3% | [4] 18% | [5] 24.6% | [6] 45%

Cn1cnc([N+](=O)[O-])c1Sc1nccn1-c1ccccc1
inactive: [1] -10.8% | [2] -7.1% | [3] -7.8% | [4] 22.2% | [5] 0.75% | [6] -2.85%

Cc1cccc(C)c1NC(=O)C(=O)Cc1nc2ccccc2s1
inactive: [1] -12.1% | [2] -0.45% | [3] -9.25% | [4] -4.45% | [5] -30.5% | [6] -6.8%

O=C1OC(c2ccc([N+](=O)[O-])cc2)=N/C1=C\c1cccc([N+](=O)[O-])c1
inactive: [1] 23.1% | [2] 20.9% | [3] 36.2% | [4] 38.2% | [5] 22.1% | [6] 52%

Cc1ccc(C(=O)/C=C(\C(=O)c2ccccc2)c2ccccc2)cc1C
inactive: [1] 12.5% | [2] 14.8% | [3] 1.85% | [4] 11.7% | [5] 11.3% | [6] 9.65%

CC(C)=C(CSC#N)S(=O)(=O)c1ccc(C)cc1
inactive: [1] 0.45% | [2] 14.2% | [3] 7.1% | [4] -5.1% | [5] 36.9% | [6] 14.7%

Clc1ccc(N=Cc2ccc(C=Nc3ccc(Cl)c(Cl)c3)cc2)cc1Cl
inactive: [1] -7.7% | [2] -21.8% | [3] 15.7% | [4] 11% | [5] 16.9% | [6] 11.6%

NC(=S)Nc1c(Cl)cc(Cl)cc1Cl
inactive: [1] 44% | [2] -8.9% | [3] 33.4% | [4] 8.6% | [5] 17.3% | [6] 12.3%

C=C1CCCCCCCCCCC12SCCCS2
inactive: [1] -42.1% | [2] 7.6% | [3] -25.7% | [4] -11.9% | [5] 20% | [6] -26.6%

C[Si](C)(CCCNCCN)O[Si](C)(C)CCCNCCN
inactive: [1] -7.3% | [2] -24.1% | [3] 5.65% | [4] -2.1% | [5] 9.2% | [6] 9.95%

CCn1c2ccc([N+](=O)[O-])cc2c2c([N+](=O)[O-])c(NC=O)ccc21
inactive: [1] 12.2% | [2] 15.2% | [3] -4.55% | [4] 17.6% | [5] 13.8% | [6] 28.2%

CCOC(=O)C(Cl)C(C)(O)c1ccccc1 (stereo unspecified)
inactive: [1] 11.2% | [2] -3.65% | [3] 11.9% | [4] -46.7% | [5] 5.8% | [6] 17.8%

COc1ccc(C(C#N)NNc2nc(C)cc(=O)[nH]2)cc1OC (stereo unspecified)
inactive: [1] -60.1% | [2] -47.5% | [3] -43.2% | [4] -19.6% | [5] -30.9% | [6] -47%

Cc1ccncc1.[O]=[Ge].[O]=[Ge].[O]=[Ge].[O]=[Ge].[O]=[Ge].[O]=[Ge][OH].[O]=[Ge][OH]
inactive: [1] -27.3% | [2] -35.4% | [3] -42.5% | [4] -23.1% | [5] -24.8% | [6] -30.1%

CCN1C(=O)N(C)C(O)c2c1nc1ccccn1c2=O (stereo unspecified)
inactive: [1] -14.1% | [2] -8.35% | [3] -33.4% | [4] 3.65% | [5] -15.7% | [6] -19.6%

N#CC1(C#N)C(c2ccccc2)C1(C#N)C(N)=O (stereo unspecified)
inactive: [1] -13.2% | [2] 11.4% | [3] -22.9% | [4] -20.6% | [5] -6.7% | [6] -27.5%

CCOC(=O)C1=C(C)N(NC(N)=O)C2(O)CCCC(=O)C12C (stereo unspecified)
inactive: [1] 5.35% | [2] -0.45% | [3] 0.65% | [4] -52.2% | [5] -3.8% | [6] 2.2%

Cc1ccc(N=Nc2ccc(C)cc2NC(=O)c2ccc(Cl)cc2)cc1
inactive: [1] -3.15% | [2] 10.2% | [3] 17.1% | [4] -7.8% | [5] 32.3% | [6] 8.85%

CCOC(=O)/C(=C/c1ccc(N(CCC#N)CCC#N)cc1C)NC(=O)/C=C/c1ccccc1
inactive: [1] -2.25% | [2] -5.85% | [3] -16.2% | [4] -20.6% | [5] -25.4% | [6] -9.65%

O=S(=O)(Oc1ccc(-c2ccccc2)cc1Br)c1ccccc1
inactive: [1] 13% | [2] -0.85% | [3] 5.55% | [4] 8.3% | [5] 1.8% | [6] -5.6%

OCCc1ccc2ccccc2c1
inactive: [1] 4.05% | [2] -5.95% | [3] 3.05% | [4] -9.3% | [5] 13.8% | [6] -1.15%

COc1ccc(NC(=O)Oc2ccc(C#N)cc2)cc1
inactive: [1] -1.3% | [2] -16.1% | [3] 5.5% | [4] 8.3% | [5] 10.4% | [6] -1.55%

CCc1nnc(CC)n1N1C(=O)CCC1=O
inactive: [1] 24.1% | [2] 28.1% | [3] 26.2% | [4] 11.1% | [5] 24.8% | [6] 21.7%

CCN(CC)CCCC(C)NCCCN (stereo unspecified)
inactive: [1] -7.15% | [2] -9.05% | [3] -5.4% | [4] -5.4% | [5] -23.3% | [6] -10%

N#C/C(=C\c1ccccc1Br)C(=O)c1ccccc1
inactive: [1] 15.2% | [2] 6.15% | [3] -3.35% | [4] 11.4% | [5] -12.8% | [6] -14.3%

O=C(NC12CC3CC(CC(C3)C1)C2)C(=O)c1c[nH]c2ccccc12
inactive: [1] 8.5% | [2] 14.2% | [3] 8.1% | [4] 24.6% | [5] 23.6% | [6] 11.4%

CN(C)CCOc1cccc(OCCN(C)C)n1
inactive: [1] 10.7% | [2] -3.25% | [3] 3.2% | [4] 1.1% | [5] 9.35% | [6] 8.7%
